Experiment [1] addresses Thyrotropin-releasing hormone receptor (Homo sapiens) (UniProt P34981). The experiment in a line: qHTS assay to identify small molecule agonists of the thyrotropin-releasing hormone receptor (TRHR) signaling pathway (AID 1346891; calls by dose curve;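 note: HEK293 cells expressing TRHR with calcium dye readout; series mostly up to about 58 µM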). In short, it runs like this: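 HEK293/TRHR cells, 1500 per well, 18 h 37 °C; Ca dye 2 h 37 °C; pin-tool compound addition (agonist mode); kinetic fluorescence 3 min, 1 s reads; 15 concentrations, triplicate.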
Background: qHTS replaces the single test concentration by a dilution series.

Experiment [2] can be described thus: Human pregnane X receptor (PXR) small molecule agonists, qHTS cell viability counter screen (AID 1346977). Note: nearly all actives have a fitted effect of over 50% in size. In short, it runs like this:
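Fluorescence read-out (CellTiter-Fluor) of viability in PXR-Luc HepG2 cells, multiplexed with the luciferase agonist read. Compounds in DMSO added after 5hr plating; 24hr total exposure at 37C, 5% CO2.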

Experiment [3] is described as follows: Caspase-3/7 induction in HepG2 cells by small molecules, qHTS assay (AID 1346978). Note: nearly all actives have a fitted effect of over 15% in size. A digest of the protocol: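 Wild-type HepG2 cells, 2,000/well, settled 5 hr at 37 C and 5% CO2, then compound-treated for 17 hr; caspase-3/7 activity read by luminescent Caspase-Glo 3/7 after 30 min at room temperature.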
The nature of experiment [4]: Caspase-3/7 induction in CHO-K1 cells by small molecules, qHTS assay (AID 1346980). Note: nearly all actives have a fitted effect of over 15% in size. In short, it runs like this: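 Wild-type CHO-K1 cells exposed to compounds for 17hr at 37 C, 5% CO2. Caspase-3/7 activity then measured by Caspase-Glo 3/7 luminescence after 30min at room temperature.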
The nature of experiment [5]: Caspase-3/7 induction in HepG2 cells by small molecules, qHTS cell viability counter screen (AID 1346981). Note: series mostly up to about 92 µM; nearly all actives have a fitted effect of over 30% in size. A digest of the protocol: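 Fluorescence read-out of live-cell protease activity (CellTiter-Fluor) after 1 hr with reagent. This was measured in the same wells as the caspase-3/7 luminescence, on HepG2 cells exposed to DMSO-dissolved compounds for 16 hr at 37 C.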

Experiment [6] has as its target Nuclear receptor subfamily 1 group I member 2 (Homo sapiens) (UniProt O75469). Description: Human pregnane X receptor (PXR) small molecule agonists, qHTS assay (AID 1346982). Note: nearly all actives have a fitted effect of over 35% in size. Note: potency is the fitted concentration of half-maximal effect. In short, it runs like this: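 HepG2 PXR-Luc reporter line, 5% charcoal-stripped FBS; 5 hr pre-incubation, compound (DMSO) 24 hr at 37 C/5% CO2; ONE-Glo 30 min RT; luminescence read-out.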
For experiment [7], the target named is Acetylcholinesterase (Homo sapiens) (UniProt P22303). The experiment in a line: Acetylcholinesterase (AChE) small molecule antagonists: colormetric cell-based qHTS assay (AID 1347395; calls by dose curve; note: nearly all actives have a fitted effect of over 30% in size; note: potency is the fitted concentration of half-maximal effect). A digest of the protocol:
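SH-SY5Y cells; cpd 30 min 37 C; + DTNB/acetylthiocholine, 90 min 37 C; colorimetric thiocholine read; qHTS.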

Experiment [8] shares this target. The experiment in a line: Acetylcholinesterase (AChE) small molecule antagonists: enzyme-based qHTS assay (AID 1347397; calls by dose curve; note: nearly all actives have a fitted effect of over 55% in size). The settings on record: Potency: AChE enzyme activity inhibition; outcome: AChE enzyme activity inhibition. A digest of the protocol: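 Colorimetric DTNB read-out of thiocholine released from acetylthiocholine by recombinant human AChE (50 mU/mL as dispensed). Compounds were preincubated 30 min at RT before substrate/DTNB addition, with a 10 min RT reaction.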

The target is the same in experiment [9]. Description: Acetylcholinesterase (AChE) small molecule antagonists: fluorescence cell-based qHTS assay (AID 1347398; calls by dose curve; note: nearly all actives have a fitted effect of over 50% in size). As to conditions: Potency: AChE activity; outcome: AChE activity. A digest of the protocol: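 SH-SY5Y, 2,000 cells/well, attached overnight; cmpd 30 min 37 C; acetylthiocholine/Thiolite Green cocktail 40 min RT; fluorescence Ex/Em 490/520 nm.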

For experiment [10] the target is unchanged. Description: Acetylcholinesterase (AChE) small molecule antagonists: enzyme-based qHTS assay with human liver microsomes (AID 1347399; calls by dose curve; note: nearly all actives have a fitted effect of over 60% in size). The settings on record: Potency: qHTS inhibition; outcome: qHTS inhibition. A digest of the protocol: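 Recombinant human AChE (50 mU/mL in the enzyme mix) and human liver microsomes (0.25 mg/mL final) were preincubated with compound and NADPH (0.25 mg/mL final) for 30 min at 37 C. Acetylthiocholine/DTNB was then added; thiocholine was read colorimetrically after 10 min at room temperature.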

In experiment [11] the target is Cytochrome P450 2D6 (Homo sapiens) (UniProt P10635). Description: Cytochrome P450 Family 2 Subfamily D Member 6 (CYP2D6) small molecule antagonists: luciferase reporter qHTS assay (AID 1671196). Note: nearly all actives have a fitted effect of over 50% in size. Note: potency is the fitted concentration of half-maximal effect. A digest of the protocol: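 Luminogenic proluciferin substrate, CYP2D6 enzyme; 10 min RT preincubation with compound, NADPH regeneration system added, 1 h RT. Stop/detection reagent, 20 min RT, luminescence read (RLU). Signal proportional to CYP activity.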
On the technique in general: In a reporter assay the amount or activity of a reporter protein is the signal.

Experiment [12] addresses Cytochrome P450 2C19 (Homo sapiens) (UniProt P33261). The experiment in a line: Cytochrome P450 Family 2 Subfamily C Member 19 (CYP2C19) small molecule antagonists: luciferase reporter qHTS assay (AID 1671197). Note: nearly all actives have a fitted effect of over 65% in size. Note: potency is the fitted concentration of half-maximal effect. A digest of the protocol: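 Enzyme-substrate mix with proluciferin substrate (P450-Glo CYP2C19 system) preincubated with compounds 10 min at room temperature; NADPH regeneration solution added, 37C for 1 h; detection reagent stops reaction, luminescence read after 20 min. Ketoconazole positive control.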

In experiment [13] the target is Cytochrome P450 2C9 (Homo sapiens) (UniProt P11712). The experiment in a line: Cytochrome P450 Family 2 Subfamily C Member 9 (CYP2C9) small molecule antagonists: luciferase reporter qHTS assay (AID 1671198). Note: nearly all actives have a fitted effect of over 50% in size. Note: potency is the fitted concentration of half-maximal effect. A digest of the protocol: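 P450-Glo proluciferin substrate with CYP2C9 enzyme; 10 min RT preincubation, then NADPH regeneration 1 h at 37C; luciferin detection reagent 20 min RT, luminescence in relative luminescence units.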

The target in experiment [14] is Cytochrome P450 1A2 (Homo sapiens) (UniProt P05177). Description: Cytochrome P450 Family 1 Subfamily A Member 2 (CYP1A2) small molecule antagonists: luciferase reporter qHTS assay (AID 1671199). Note: nearly all actives have a fitted effect of over 50% in size. Note: potency is the fitted concentration of half-maximal effect. In short, it runs like this:
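Luminescence readout (relative luminescence units) after luciferin detection reagent, 20 min RT. Preceded by 1 h room-temperature CYP1A2 reaction with NADPH regeneration solution following 10 min compound preincubation with enzyme and proluciferin substrate. Furafylline positive control.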

In experiment [15] the target is Voltage-gated inwardly rectifying potassium channel KCNH2 (Homo sapiens) (UniProt Q12809). The experiment in a line: Human Ether-a-go-go-Related Gene (hERG) channel small molecule antagonists: fluorescence cell-based qHTS assay (AID 1671200). A digest of the protocol:
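Read-out: thallium influx as a surrogate for potassium, tracked as fluorescence (480 nm ex/540 nm em) every second for 2 min after Stimulus Buffer addition in dye-loaded hERG-U2OS cells.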
Background: Block of hERG is tested as a sign of cardiac risk.

The target of experiment [16] is Cytochrome P450 3A4 (Homo sapiens) (UniProt P08684). Description: Cytochrome P450 Family 3 Subfamily A Member 4 (CYP3A4) small molecule antagonists: luciferase reporter qHTS assay (AID 1671201). A digest of the protocol:
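Luminescent readout (RLU) proportional to CYP3A4 activity, from luciferin generated off a proluciferin substrate. Enzyme–substrate mix plus compound 10 min at room temp, NADPH regeneration 1 h, detection reagent 20 min.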

Experiment [17] has as its target Nuclear receptor subfamily 1 group I member 2 (Rattus norvegicus) (UniProt Q9R1A7). The experiment in a line: Rat pregnane X receptor (rPXR) activation by small molecules, qHTS assay (AID 1346983). Note: nearly all actives have a fitted effect of over 20% in size. The settings on record: rPXR luciferase reporter cells, One-Glo luminescence, 24 h; stronger effect = higher value. A digest of the protocol:
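Cell-based rPXR activation assay: rPXR cells, 2,000 per well, rested 5hr at 37 C, then exposed to compounds in DMSO for 24 hr at 37 C. Luciferase activity read by One-Glo luminescence after 30 min at room temperature.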

In experiment [18] the target is Nuclear receptor subfamily 1 group I member 2 (Homo sapiens) (UniProt O75469). Description: Human pregnane X receptor (PXR) activation by small molecules, qHTS assay (AID 1346985). Note: nearly all actives have a fitted effect of over 40% in size. A digest of the protocol:
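DPX-2 cells (HepG2 co-transfected with a PXR response element and a CYP3A4-promoter luciferase construct) were seeded at 2,000 per well, rested 5 hr at 37C, then exposed to DMSO-dissolved compounds for 24 hr. Activation was read as luciferase luminescence.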

Experiment [19] is described as follows: Caspase-3/7 induction in CHO-K1 cells by small molecules, qHTS cell viability counter screen (AID 1346979). Note: nearly all actives have a fitted effect of over 35% in size. A digest of the protocol: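 CHO-K1 wt, 1,500 cells/well; 5hr pre-incubation 37C/5% CO2; compound pin transfer (DMSO); 16hr exposure; CellTiter-Fluor added, 1hr, fluorescence read.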

Structures are written as SMILES. A number with no mark means an inactive call. Inconclusive results are not listed. Active and inactive are the calls of the source. Unless noted, calls come from the whole dose curve; as a rule, active = well fitted curve in the direction sought with a large enough effect in the repeat runs; inconclusive = weak or mixed curves; inactive = no such curve, though single readings can be large; an effect the other way counts as inactive or inconclusive.
% is set by controls: 0 for no effect and ±100 for the full control effect.

Cytochrome P450 2C9 (Homo sapiens), sequence (P11712 whole entry, looked up): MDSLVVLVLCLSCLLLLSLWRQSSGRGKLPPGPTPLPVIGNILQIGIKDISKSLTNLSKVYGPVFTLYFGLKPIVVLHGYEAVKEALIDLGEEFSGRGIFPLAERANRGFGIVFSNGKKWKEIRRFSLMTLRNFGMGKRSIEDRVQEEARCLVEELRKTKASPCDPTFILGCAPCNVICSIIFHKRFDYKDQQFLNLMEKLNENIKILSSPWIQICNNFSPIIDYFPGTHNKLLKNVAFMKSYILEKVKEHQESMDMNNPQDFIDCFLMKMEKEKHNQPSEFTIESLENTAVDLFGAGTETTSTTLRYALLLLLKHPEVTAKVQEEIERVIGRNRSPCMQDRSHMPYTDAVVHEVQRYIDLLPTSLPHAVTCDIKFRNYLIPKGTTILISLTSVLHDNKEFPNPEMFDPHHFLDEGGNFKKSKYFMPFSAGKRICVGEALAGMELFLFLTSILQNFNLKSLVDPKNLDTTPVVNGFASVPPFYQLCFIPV
Thyrotropin-releasing hormone receptor (Homo sapiens), sequence (P34981 whole entry, looked up): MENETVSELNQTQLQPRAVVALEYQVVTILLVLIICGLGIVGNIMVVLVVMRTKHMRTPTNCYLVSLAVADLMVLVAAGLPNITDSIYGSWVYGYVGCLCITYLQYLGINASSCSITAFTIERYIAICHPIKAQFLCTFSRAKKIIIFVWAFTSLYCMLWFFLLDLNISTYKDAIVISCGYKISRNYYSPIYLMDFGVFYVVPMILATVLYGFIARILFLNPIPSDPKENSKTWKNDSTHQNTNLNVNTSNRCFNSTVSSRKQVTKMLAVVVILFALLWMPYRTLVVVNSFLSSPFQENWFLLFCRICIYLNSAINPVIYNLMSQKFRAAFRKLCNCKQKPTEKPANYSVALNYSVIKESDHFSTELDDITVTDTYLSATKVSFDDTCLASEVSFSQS
Cytochrome P450 2C19 (Homo sapiens), sequence (P33261 whole entry, looked up): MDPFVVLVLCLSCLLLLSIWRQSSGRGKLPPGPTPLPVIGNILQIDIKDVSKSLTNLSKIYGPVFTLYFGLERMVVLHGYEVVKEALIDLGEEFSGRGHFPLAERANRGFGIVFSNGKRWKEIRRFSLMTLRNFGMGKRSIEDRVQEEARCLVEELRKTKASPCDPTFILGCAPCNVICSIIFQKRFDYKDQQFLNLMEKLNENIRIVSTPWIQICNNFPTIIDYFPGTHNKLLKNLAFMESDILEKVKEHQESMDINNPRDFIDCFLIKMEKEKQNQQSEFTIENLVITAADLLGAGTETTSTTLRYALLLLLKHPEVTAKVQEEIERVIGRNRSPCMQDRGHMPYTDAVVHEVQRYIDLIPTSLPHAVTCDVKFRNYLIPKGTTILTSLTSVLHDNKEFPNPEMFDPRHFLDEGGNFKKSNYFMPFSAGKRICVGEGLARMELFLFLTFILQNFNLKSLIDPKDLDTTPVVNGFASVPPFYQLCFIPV
Nuclear receptor subfamily 1 group I member 2 (Rattus norvegicus), sequence (Q9R1A7 whole entry, looked up): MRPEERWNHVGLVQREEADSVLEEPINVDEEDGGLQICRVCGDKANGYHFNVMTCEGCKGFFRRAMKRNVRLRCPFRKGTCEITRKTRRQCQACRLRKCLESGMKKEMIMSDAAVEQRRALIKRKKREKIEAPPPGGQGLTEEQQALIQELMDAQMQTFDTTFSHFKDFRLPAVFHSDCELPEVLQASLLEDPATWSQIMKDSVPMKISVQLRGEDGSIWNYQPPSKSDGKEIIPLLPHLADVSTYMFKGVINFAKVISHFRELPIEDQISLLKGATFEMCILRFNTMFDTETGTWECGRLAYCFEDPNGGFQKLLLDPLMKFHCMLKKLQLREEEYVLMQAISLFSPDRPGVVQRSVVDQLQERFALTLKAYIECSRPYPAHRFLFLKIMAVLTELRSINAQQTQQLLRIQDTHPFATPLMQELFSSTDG
Cytochrome P450 3A4 (Homo sapiens), sequence (P08684 whole entry, looked up): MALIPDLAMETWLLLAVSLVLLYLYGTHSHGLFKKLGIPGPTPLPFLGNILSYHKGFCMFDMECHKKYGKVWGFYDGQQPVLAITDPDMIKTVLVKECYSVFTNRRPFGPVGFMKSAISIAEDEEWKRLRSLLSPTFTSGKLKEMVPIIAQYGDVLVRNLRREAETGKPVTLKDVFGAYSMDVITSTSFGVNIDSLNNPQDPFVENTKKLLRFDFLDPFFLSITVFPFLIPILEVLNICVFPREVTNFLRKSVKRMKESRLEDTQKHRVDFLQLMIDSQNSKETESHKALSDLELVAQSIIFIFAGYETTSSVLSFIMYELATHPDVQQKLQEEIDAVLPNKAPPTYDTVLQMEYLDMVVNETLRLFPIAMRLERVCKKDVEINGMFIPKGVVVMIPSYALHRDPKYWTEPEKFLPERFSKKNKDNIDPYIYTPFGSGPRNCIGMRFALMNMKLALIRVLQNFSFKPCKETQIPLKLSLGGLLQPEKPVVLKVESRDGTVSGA
Nuclear receptor subfamily 1 group I member 2 (Homo sapiens), sequence (O75469 whole entry, looked up): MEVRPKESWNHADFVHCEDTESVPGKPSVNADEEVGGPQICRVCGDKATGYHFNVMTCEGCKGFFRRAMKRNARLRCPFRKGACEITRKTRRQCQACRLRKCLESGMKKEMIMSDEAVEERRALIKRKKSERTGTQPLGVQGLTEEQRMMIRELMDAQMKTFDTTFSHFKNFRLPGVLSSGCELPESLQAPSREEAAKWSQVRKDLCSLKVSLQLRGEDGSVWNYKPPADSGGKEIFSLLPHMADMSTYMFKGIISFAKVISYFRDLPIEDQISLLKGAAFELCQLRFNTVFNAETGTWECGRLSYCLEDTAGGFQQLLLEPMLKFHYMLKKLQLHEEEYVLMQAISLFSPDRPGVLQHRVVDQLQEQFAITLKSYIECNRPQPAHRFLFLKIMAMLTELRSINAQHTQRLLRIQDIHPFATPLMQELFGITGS
Acetylcholinesterase (Homo sapiens), sequence (P22303 whole entry, looked up): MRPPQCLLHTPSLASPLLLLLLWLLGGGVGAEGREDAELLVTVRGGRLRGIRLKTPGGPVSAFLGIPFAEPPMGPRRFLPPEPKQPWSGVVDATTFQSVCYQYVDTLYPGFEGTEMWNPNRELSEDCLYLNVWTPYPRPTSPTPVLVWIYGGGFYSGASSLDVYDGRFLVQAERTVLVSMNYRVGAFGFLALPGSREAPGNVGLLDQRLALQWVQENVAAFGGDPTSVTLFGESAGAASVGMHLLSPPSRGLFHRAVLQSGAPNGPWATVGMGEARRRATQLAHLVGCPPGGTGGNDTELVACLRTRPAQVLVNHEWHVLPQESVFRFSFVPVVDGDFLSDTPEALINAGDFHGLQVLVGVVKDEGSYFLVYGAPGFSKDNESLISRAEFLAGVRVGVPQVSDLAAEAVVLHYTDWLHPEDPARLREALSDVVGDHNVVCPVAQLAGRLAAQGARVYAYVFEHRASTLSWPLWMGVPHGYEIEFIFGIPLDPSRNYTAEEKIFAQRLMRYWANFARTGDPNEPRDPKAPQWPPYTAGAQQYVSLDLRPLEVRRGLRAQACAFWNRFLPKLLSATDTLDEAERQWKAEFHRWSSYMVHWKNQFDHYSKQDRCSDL
Cytochrome P450 1A2 (Homo sapiens), sequence (P05177 whole entry, looked up): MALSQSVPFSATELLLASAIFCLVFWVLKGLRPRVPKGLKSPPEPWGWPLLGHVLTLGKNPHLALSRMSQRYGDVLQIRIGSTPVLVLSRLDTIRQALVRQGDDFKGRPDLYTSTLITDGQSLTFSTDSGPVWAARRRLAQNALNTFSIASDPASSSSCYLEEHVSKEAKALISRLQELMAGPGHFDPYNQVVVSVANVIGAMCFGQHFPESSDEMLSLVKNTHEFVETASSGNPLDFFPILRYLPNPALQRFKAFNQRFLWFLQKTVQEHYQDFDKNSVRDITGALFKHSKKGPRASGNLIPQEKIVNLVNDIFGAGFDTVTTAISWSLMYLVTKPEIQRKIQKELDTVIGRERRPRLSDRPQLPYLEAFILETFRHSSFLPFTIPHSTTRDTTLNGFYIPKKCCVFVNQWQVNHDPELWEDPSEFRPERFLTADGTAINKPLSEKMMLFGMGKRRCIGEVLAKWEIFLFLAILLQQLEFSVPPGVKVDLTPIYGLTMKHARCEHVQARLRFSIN
Cytochrome P450 2D6 (Homo sapiens), sequence (P10635 whole entry, looked up): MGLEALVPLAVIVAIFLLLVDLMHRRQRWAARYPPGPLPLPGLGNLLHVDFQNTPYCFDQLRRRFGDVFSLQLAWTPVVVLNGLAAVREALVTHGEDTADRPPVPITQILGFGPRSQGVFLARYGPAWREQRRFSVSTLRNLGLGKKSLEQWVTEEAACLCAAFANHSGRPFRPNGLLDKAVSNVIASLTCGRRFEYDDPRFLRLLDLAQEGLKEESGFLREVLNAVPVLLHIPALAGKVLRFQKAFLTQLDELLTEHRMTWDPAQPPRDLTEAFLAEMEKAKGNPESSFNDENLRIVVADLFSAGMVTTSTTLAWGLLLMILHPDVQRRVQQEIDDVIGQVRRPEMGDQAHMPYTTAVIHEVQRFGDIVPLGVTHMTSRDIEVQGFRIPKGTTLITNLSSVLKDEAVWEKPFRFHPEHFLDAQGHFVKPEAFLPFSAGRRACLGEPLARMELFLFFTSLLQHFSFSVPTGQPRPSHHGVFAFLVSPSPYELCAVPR

With `COc1cccc(C=O)c1`, the result in experiment [1], in experiment [3] and in [4] was inactive. Further, the Potency entry in [2], in [5], in experiment [6], in experiment [7], in experiment [8] and in experiment [9] was “inactive” in each case. In addition, the Potency entry in [10], in [11], in [12], in experiment [13], in [15] and in experiment [16] was “inactive” in each case. In addition, the Potency in experiment [14] is 39.9 µM (active).

For the molecule `C=C(C)[C@H]1CN[C@H](C(=O)O)[C@H]1CC(=O)O`, the outcome in experiment [1], in [3] and in experiment [4] was inactive. The Potency result in experiment [2], in [5], in experiment [6], in [18], in experiment [8] and in [9] was “inactive” each time. The Potency result in [10], in experiment [11], in experiment [12], in experiment [13], in experiment [14] and in [15] was “inactive” in each case. For the same molecule, the Potency entry in [16] is “inactive”. Also, the max activation in experiment [17] is -1.12%.

Turning to `c1cncc([C@@H]2CCCCN2)c1`, the molecule was called inactive in experiment [1], in [3] and in [4]. Besides, the Potency entry in experiment [2], in experiment [5], in experiment [7], in [8], in [9] and in experiment [10] was “inactive” each time. Also, the Potency entry in experiment [15] was “inactive”. The Potency in experiment [6] was 21.7 µM (active); in experiment [12], 39.9 µM (active).

Turning to `CC1NCCOC1c1ccccc1` (stereo unspecified), the result in experiment [1] and in experiment [4] was inactive. Moreover, the Potency result in experiment [2], in experiment [19], in [5], in experiment [6], in experiment [18] and in experiment [7] was “inactive” throughout. For the same molecule, the Potency entry in experiment [8], in [9], in experiment [10], in [12], in experiment [13] and in [14] was “inactive” in each case. Further, the Potency entry in experiment [15] and in [16] was “inactive” throughout. Also, the max activation in experiment [17] is -1.57%.

As to `C[C@@H](N)[C@@H](O)c1ccccc1`, the outcome in experiment [1] and in [3] was inactive. The Potency entry in experiment [2], in experiment [5], in experiment [6], in [18], in experiment [13] and in experiment [14] was “inactive” throughout. The Potency entry in experiment [15] and in experiment [16] was “inactive” throughout. Moreover, in [17], the max activation is -1.4%. Also, the results for the Potency in experiment [11] and in [12] were 17.4 µM (active) and 21.9 µM (active), respectively.

Consider `CCCCCCCCSC(=O)Oc1cc(Cl)nnc1-c1ccccc1`, for which the outcome in [1], in [3] and in experiment [4] was inactive. Also, the Potency entry in experiment [2], in [5], in experiment [7], in experiment [8], in experiment [9] and in experiment [10] was “inactive” throughout. The Potency entry in experiment [11], in experiment [15] and in experiment [16] was “inactive” in each case. The Potency in experiment [13] is 35.6 µM (active).

Turning to `CS(=O)(=O)c1ccc(C(=O)C2C(=O)CCCC2=O)c(Cl)c1COCC(F)(F)F`, the molecule was classed as inactive in experiment [1], in [3] and in experiment [4]. Moreover, the Potency result in experiment [2], in experiment [5], in experiment [6], in [8], in experiment [11] and in [12] was “inactive” each time. Moreover, the Potency entry in [14] and in experiment [15] was “inactive” throughout. In addition, the Potency in [7] is 28.3 µM (active); in [13] it was 6.33 µM (active).

(Values after PubChem BioAssay (Tox21).)
